Data from article PMC8384837, “Expanding the binding specificity for RNA recognition by a PUF domain”.
Numbering of substitutions follows the chain as printed.

How the values were obtained:
Experiment in all cases: yeast three-hybrid, YBZ-1, SC-Leu-His + 0.5 mM 3-AT, 4 days
Details in all cases: tags: N-Gal4 AD-HA kept; label: inside an RPR1-promoter hybrid RNA with tandem MS2 sites; ssRNA
PUM1 PUF domain R5-HLK = PUM1 PUF domain R5-HLK (Homo sapiens, UniProt Q14671 828-1176, C1007H;R1008L;Q1011K)
How it was run: (§1)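 Repeat regions from input (SC-Leu) and selection (SC-Leu-His + 0.5 mM 3-AT) plates were PCR-amplified and Illumina-sequenced after four days of growth. The cells were strain YBZ-1 with a LexA–MS2 coat fusion and a HIS3 reporter, co-expressing Pumilio-1 PUF domain libraries and matching RNA elements from a centromeric plasmid. The interaction score is the log change in variant frequency from input to selection, taken in log2 with a pseudocount of 1 for absent variants.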

PUM1 PUF domain R5-RAA = PUM1 PUF domain R5-RAA (Homo sapiens, UniProt Q14671 828-1176, C1007R;R1008A;Q1011A)
How it was run: as §1

PUM1 PUF domain R5-NAG = PUM1 PUF domain R5-NAG (Homo sapiens, UniProt Q14671 828-1176, C1007N;R1008A;Q1011G)
How it was run: as §1

PUM1 PUF domain R1-FGR = PUM1 PUF domain R1-FGR (Homo sapiens, UniProt Q14671 828-1176, S863F;R864G;Q867R)
PUM1 PUF domain R1-FGR, sequence (Q14671 828-1176 S863F/R864G/Q867R): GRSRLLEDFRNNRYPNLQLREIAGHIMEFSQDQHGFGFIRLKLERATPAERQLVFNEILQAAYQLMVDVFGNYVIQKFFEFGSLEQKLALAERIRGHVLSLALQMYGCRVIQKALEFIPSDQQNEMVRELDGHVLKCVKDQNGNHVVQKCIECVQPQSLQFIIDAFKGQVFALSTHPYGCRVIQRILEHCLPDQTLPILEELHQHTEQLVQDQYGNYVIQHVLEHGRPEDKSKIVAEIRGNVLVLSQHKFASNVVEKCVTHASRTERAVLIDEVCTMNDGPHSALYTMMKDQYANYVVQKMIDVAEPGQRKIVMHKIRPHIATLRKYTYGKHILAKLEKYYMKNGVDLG
How it was run: as §1

PUM1 PUF domain R2-RRQ = PUM1 PUF domain R2-RRQ (Homo sapiens, UniProt Q14671 828-1176, N899R;Y900R)
How it was run: as §1

PUM1 PUF domain R7-RVQ = PUM1 PUF domain R7-RVQ (Homo sapiens, UniProt Q14671 828-1176, S1079R;N1080V;E1083Q)
How it was run: as §1

PUM1 PUF domain R6-MYR = target: T1, PUM1 PUF domain R6-MYR (Homo sapiens, UniProt Q14671 828-1176, N1043M;Q1047R)
T1 sequence: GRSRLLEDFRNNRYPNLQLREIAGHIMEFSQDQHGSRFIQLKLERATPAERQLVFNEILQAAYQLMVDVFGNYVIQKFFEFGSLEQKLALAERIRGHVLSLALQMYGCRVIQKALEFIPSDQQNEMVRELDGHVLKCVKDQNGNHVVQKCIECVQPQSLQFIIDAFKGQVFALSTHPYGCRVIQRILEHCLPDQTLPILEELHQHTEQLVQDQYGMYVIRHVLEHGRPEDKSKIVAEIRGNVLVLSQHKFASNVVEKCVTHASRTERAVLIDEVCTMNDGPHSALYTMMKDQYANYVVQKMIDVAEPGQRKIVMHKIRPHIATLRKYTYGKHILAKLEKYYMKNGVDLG
How it was run: as §1

PUM1 PUF domain R3-FWA = PUM1 PUF domain R3-FWA (Homo sapiens, UniProt Q14671 828-1176, C935F;R936W;Q939A)
How it was run: as §1

PUM1 PUF domain R3-KRG = PUM1 PUF domain R3-KRG (Homo sapiens, UniProt Q14671 828-1176, C935K;Q939G)
How it was run: as §1

PUM1 PUF domain R4-CYG = PUM1 PUF domain R4-CYG (Homo sapiens, UniProt Q14671 828-1176, N971C;H972Y;Q975G)
How it was run: as §1

PUM1 PUF domain R4-SPT = PUM1 PUF domain R4-SPT (Homo sapiens, UniProt Q14671 828-1176, N971S;H972P;Q975T)
How it was run: as §1

PUM1 PUF domain R6-VWR = target: T2, PUM1 PUF domain R6-VWR (Homo sapiens, UniProt Q14671 828-1176, N1043V;Y1044W;Q1047R)
T2 sequence: T1 sequence with M216V, Y217W
How it was run: as §1

PUM1 PUF domain R6-DWV = target: T3, PUM1 PUF domain R6-DWV (Homo sapiens, UniProt Q14671 828-1176, N1043D;Y1044W;Q1047V)
T3 sequence: T1 sequence with M216D, Y217W, R220V
How it was run: as §1

PUM1 PUF domain R3-YFA = PUM1 PUF domain R3-YFA (Homo sapiens, UniProt Q14671 828-1176, C935Y;R936F;Q939A)
How it was run: as §1

PUM1 PUF domain R3-YRL = PUM1 PUF domain R3-YRL (Homo sapiens, UniProt Q14671 828-1176, C935Y;Q939L)
How it was run: as §1

PUM1 PUF domain R8-HFR = PUM1 PUF domain R8-HFR (Homo sapiens, UniProt Q14671 828-1176, N1122H;Y1123F;Q1126R)
How it was run: as §1

PUM1 PUF domain R3-RGR = PUM1 PUF domain R3-RGR (Homo sapiens, UniProt Q14671 828-1176, C935R;R936G;Q939R)
PUM1 PUF domain R3-RGR, sequence (Q14671 828-1176 C935R/R936G/Q939R): as the sequence (Q14671 828-1176 S863F/R864G/Q867R) above, with F36S, G37R, R40Q, C108R, R109G, Q112R counted along it
How it was run: as §1

PUM1 PUF domain R5-FHM = PUM1 PUF domain R5-FHM (Homo sapiens, UniProt Q14671 828-1176, C1007F;R1008H;Q1011M)
PUM1 PUF domain R5-FHM, sequence (Q14671 828-1176 C1007F/R1008H/Q1011M): as the sequence (Q14671 828-1176 S863F/R864G/Q867R) above, with F36S, G37R, R40Q, C180F, R181H, Q184M counted along it
How it was run: as §1

PUM1 PUF domain R5-FRY = PUM1 PUF domain R5-FRY (Homo sapiens, UniProt Q14671 828-1176, C1007F;Q1011Y)
PUM1 PUF domain R5-FRY, sequence (Q14671 828-1176 C1007F/Q1011Y): as the sequence (Q14671 828-1176 S863F/R864G/Q867R) above, with F36S, G37R, R40Q, C180F, Q184Y counted along it
How it was run: as §1

PUM1 PUF domain R5-FHE = PUM1 PUF domain R5-FHE (Homo sapiens, UniProt Q14671 828-1176, C1007F;R1008H;Q1011E)
PUM1 PUF domain R5-FHE, sequence (Q14671 828-1176 C1007F/R1008H/Q1011E): as the sequence (Q14671 828-1176 S863F/R864G/Q867R) above, with F36S, G37R, R40Q, C180F, R181H, Q184E counted along it
How it was run: as §1

Question: What does the source list for “GGCUAGAACUAGUGGAUCCCCCGGCGCCCGGCGGCUCGAGCCCGGGUAAGUGUUAAUAGUCUGCAUGCCGCCGGGCGCCAUGCCUGCAGGUCGACUCUAGAAAACAUG”?
Answer: binding signal (PUM1 PUF domain R5-HLK): 3.05 log2 enrichment (interaction score); binding signal (PUM1 PUF domain R5-RAA): 1.06 log2 enrichment (interaction score); binding signal (PUM1 PUF domain R5-NAG): 4.83 log2 enrichment (interaction score)

Question: How did the binding signal (PUM1 PUF domain R1-FGR) turn out when “GGCUAGAACUAGUGGAUCCCCCGGCGCCCGGCGGCUCGAGCCCGGGUAAGUGUAAAUCGUCUGCAUGCCGCCGGGCGCCAUGCCUGCAGGUCGACUCUAGAAAACAUG” was run?
Answer: 0.54 log2 enrichment (interaction score)

Question: For “GGCUAGAACUAGUGGAUCCCCCGGCGCCCGGCGGCUCGAGCCCGGGUAAGUGUAAAGAGUCUGCAUGCCGCCGGGCGCCAUGCCUGCAGGUCGACUCUAGAAAACAUG”, which binding signal (PUM1 PUF domain R2-RRQ) is on record?
Answer: 3.28 log2 enrichment (interaction score)

Question: With “GGCUAGAACUAGUGGAUCCCCCGGCGCCCGGCGGCUCGAGCCCGGGUAAGUUUAAAUAGUCUGCAUGCCGCCGGGCGCCAUGCCUGCAGGUCGACUCUAGAAAACAUG” as the sequence, how does the binding signal (PUM1 PUF domain R7-RVQ) read?
Answer: 3.81 log2 enrichment (interaction score)

Question: How did the binding signal (PUM1 PUF domain R6-MYR) turn out when “GGCUAGAACUAGUGGAUCCCCCGGCGCCCGGCGGCUCGAGCCCGGGUAAGUGCAAAUAGUCUGCAUGCCGCCGGGCGCCAUGCCUGCAGGUCGACUCUAGAAAACAUG” was run?
Answer: 2.56 log2 enrichment (interaction score)

Question: How did the binding signal (PUM1 PUF domain R3-FWA) turn out when “GGCUAGAACUAGUGGAUCCCCCGGCGCCCGGCGGCUCGAGCCCGGGUAAGUGUAAAUAGUCUGCAUGCCGCCGGGCGCCAUGCCUGCAGGUCGACUCUAGAAAACAUG” was run?
Answer: 4.55 log2 enrichment (interaction score)

Question: What about the binding signal (PUM1 PUF domain R3-KRG) of the same sequence?
Answer: 2.15 log2 enrichment (interaction score)

Question: And the binding signal (PUM1 PUF domain R4-CYG)?
Answer: 7.43 log2 enrichment (interaction score)

Question: What about the binding signal (PUM1 PUF domain R6-MYR) of the same sequence?
Answer: 6.42 log2 enrichment (interaction score)

Question: And the binding signal (PUM1 PUF domain R4-SPT)?
Answer: 3.95 log2 enrichment (interaction score)

Question: And the binding signal (PUM1 PUF domain R6-VWR)?
Answer: 5.89 log2 enrichment (interaction score)

Question: What about the binding signal (PUM1 PUF domain R6-DWV) of the same sequence?
Answer: 2.46 log2 enrichment (interaction score)

Question: And the binding signal (PUM1 PUF domain R3-YFA)?
Answer: 4.33 log2 enrichment (interaction score)

Question: What about the binding signal (PUM1 PUF domain R3-YRL) of the same sequence?
Answer: 2.11 log2 enrichment (interaction score)

Question: For “GGCUAGAACUAGUGGAUCCCCCGGCGCCCGGCGGCUCGAGCCCGGGUAAGUGUACAUAGUCUGCAUGCCGCCGGGCGCCAUGCCUGCAGGUCGACUCUAGAAAACAUG”, which binding signal (PUM1 PUF domain R4-SPT) is on record?
Answer: 1.24 log2 enrichment (interaction score)

Question: How did the binding signal (PUM1 PUF domain R8-HFR) turn out when “GGCUAGAACUAGUGGAUCCCCCGGCGCCCGGCGGCUCGAGCCCGGGUAAGCGUAAAUAGUCUGCAUGCCGCCGGGCGCCAUGCCUGCAGGUCGACUCUAGAAAACAUG” was run?
Answer: 4.92 log2 enrichment (interaction score)

Question: “GGCUAGAACUAGUGGAUCCCCCGGCGCCCGGCGGCUCGAGCCCGGGUAAGUGAAAAUAGUCUGCAUGCCGCCGGGCGCCAUGCCUGCAGGUCGACUCUAGAAAACAUG” was tested. Which binding signal (PUM1 PUF domain R6-VWR) did it give?
Answer: 3.34 log2 enrichment (interaction score)

Question: For “GGCUAGAACUAGUGGAUCCCCCGGCGCCCGGCGGCUCGAGCCCGGGUAAGUGUAAUUAGUCUGCAUGCCGCCGGGCGCCAUGCCUGCAGGUCGACUCUAGAAAACAUG”, which binding signal (PUM1 PUF domain R3-FWA) is on record?
Answer: 5.26 log2 enrichment (interaction score)

Question: And the binding signal (PUM1 PUF domain R3-KRG)?
Answer: 2.07 log2 enrichment (interaction score)

Question: What about the binding signal (PUM1 PUF domain R3-RGR) of the same sequence?
Answer: 2.38 log2 enrichment (interaction score)

Question: How did the binding signal (PUM1 PUF domain R5-FHM) turn out when “GGCUAGAACUAGUGGAUCCCCCGGCGCCCGGCGGCUCGAGCCCGGGUAAGUGUGAAUAGUCUGCAUGCCGCCGGGCGCCAUGCCUGCAGGUCGACUCUAGAAAACAUG” was run?
Answer: 5.31 log2 enrichment (interaction score)

Question: Which binding signal (PUM1 PUF domain R1-FGR) does the source give for “GGCUAGAACUAGUGGAUCCCCCGGCGCCCGGCGGCUCGAGCCCGGGUAAGUGUAAAUUGUCUGCAUGCCGCCGGGCGCCAUGCCUGCAGGUCGACUCUAGAAAACAUG” here?
Answer: 3.11 log2 enrichment (interaction score)

Question: How did the binding signal (PUM1 PUF domain R5-FRY) turn out when “GGCUAGAACUAGUGGAUCCCCCGGCGCCCGGCGGCUCGAGCCCGGGUAAGUGUCAAUAGUCUGCAUGCCGCCGGGCGCCAUGCCUGCAGGUCGACUCUAGAAAACAUG” was run?
Answer: 2.31 log2 enrichment (interaction score)

Question: What about the binding signal (PUM1 PUF domain R5-FHE) of the same sequence?
Answer: 4.41 log2 enrichment (interaction score)

Question: And the binding signal (PUM1 PUF domain R5-RAA)?
Answer: 2.68 log2 enrichment (interaction score)

Question: Which binding signal (PUM1 PUF domain R7-RVQ) does the source give for “GGCUAGAACUAGUGGAUCCCCCGGCGCCCGGCGGCUCGAGCCCGGGUAAGUCUAAAUAGUCUGCAUGCCGCCGGGCGCCAUGCCUGCAGGUCGACUCUAGAAAACAUG” here?
Answer: 1.92 log2 enrichment (interaction score)
